Shown are actives, neighbours in structure and some others; about 7.3% of the full set was active somewhere.
3T3 cytotox – Cytotoxic Profiling in NIH 3T3 Cell Line of Diverse Libraries Using Quantitative High-Throughput Screening; hit rate 4.3% among 94,000; NIH 3T3 viability, CellTiter-Glo ATP luminescence, 48-72 h; Potency, µM (top dose mostly 96.7 µM), without a hit: at the highest dose activity change, negative = cytotoxicity, most hits filed as inhibitors; further: potency means the concentration at half of the fitted maximal effect; nearly all actives have a fitted effect of over 55% in size
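Cytotoxicity is measured as loss of cellular ATP: NIH 3T3 cells (400/well) are exposed to compound for 48 or 72 hr at 37 °C, then CellTiter-Glo luminescence is imaged after 10 min at room temperature.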
FLuc inh – Firefly luciferase inhibition profiling of diverse chemical library using quantitative high-throughput screening; hit rate 2.5% among 76,000; Luciferin 4-monooxygenase (Photinus pyralis), P08659; purified P. pyralis luciferase, luminescence, biochemical; AID 1347043, 2019; Potency, µM (titrated, usually from 115 µM), most hits filed as inhibitors; further: potency means the concentration at half of the fitted maximal effect; nearly all actives have a fitted effect of over 65% in size
Target sequence (P08659 whole entry, looked up): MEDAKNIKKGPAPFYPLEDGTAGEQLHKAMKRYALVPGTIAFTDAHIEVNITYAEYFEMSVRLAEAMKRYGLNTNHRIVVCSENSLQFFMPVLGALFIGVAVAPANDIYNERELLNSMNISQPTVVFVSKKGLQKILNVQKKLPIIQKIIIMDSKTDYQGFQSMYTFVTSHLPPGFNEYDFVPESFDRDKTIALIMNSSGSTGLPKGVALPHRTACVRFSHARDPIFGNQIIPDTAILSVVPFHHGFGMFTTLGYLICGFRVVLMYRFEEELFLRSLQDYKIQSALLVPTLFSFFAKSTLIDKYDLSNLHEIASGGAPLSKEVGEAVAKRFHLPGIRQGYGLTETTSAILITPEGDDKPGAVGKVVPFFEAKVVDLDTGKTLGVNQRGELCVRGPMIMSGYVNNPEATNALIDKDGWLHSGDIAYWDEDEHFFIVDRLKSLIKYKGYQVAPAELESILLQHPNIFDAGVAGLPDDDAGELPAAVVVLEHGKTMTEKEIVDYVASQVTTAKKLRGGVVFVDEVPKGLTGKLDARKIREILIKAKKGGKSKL
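Luminescence read by CCD imager after adding enzyme (10nM final) to wells holding compound, titrated in qHTS. Substrates 10uM each D-luciferin and ATP; buffer 50mM Tris acetate pH 7.5, 10mM Mg acetate, Tween-20, BSA.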
SNCA viab count – GF-AFC viability counterscreen for inhibitors of alpha-synuclein gene (SNCA) expression; hit rate 0.12% among 150,000; Potency, µM (doses to about 57.1 µM), inactives show at the top dose activity change, negative = cytotoxicity, usual class: cytotoxic; HEK-293-SNCA-luc viability, GF-AFC fluorescence, 24 h;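 further: potency means the concentration at half of the fitted maximal effect; 0% = DMSO-treated cells and -100% = medium-only wells without cells; nearly all actives have a fitted effect of over 30% in size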
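Cytotoxicity counterscreen: after 24 h compound treatment of genome-edited SNCA-luciferase HEK-293 cells, live-cell protease substrate GF-AFC read by fluorescence after 30 min; activity scaled between DMSO (0%) and medium-only (-100%), curves Hill-fitted.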
IP6K1 inhibitor – Primary qHTS assay for small molecule inhibitors of Inositol hexaphosphate kinase 1 (IP6K1); Inositol hexakisphosphate kinase 1 (Homo sapiens), Q92551; IP6K1 kinase, ADP-Glo luminescence, 2 h; hits give low values; activity change, % (series mostly up to about 58 µM); hit rate 0.81% among 140,000; AID 1645851, 2021; in the data active means activity change below about -25%
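ADP-Glo luminescence measures ADP made by human IP6K1 during a 2 h RT reaction with ATP/IP6 (mix at 1.3 mM/130 uM); top library doses 57.5 and 19.1 uM final.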
SNCA expr inh – Primary qHTS assay for inhibitors of alpha-synuclein gene (SNCA) expression. HEK-293 SNCA-luciferase knock-in, luminescence, 24 h. Potency, µM (highest dose often 57.2 µM), inactives show at the top dose activity change, negative = inhibition, most hits filed as inhibitors. hit rate 0.17% among 140,000;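 further: potency means the concentration at half of the fitted maximal effect; plate controls were DMSO cells for no effect and cell-free wells for full effect; nearly all actives have a fitted effect of over 45% in size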
HEK cytotox – Cytotoxic Profiling in HEK 293 Cell Line of Diverse Libraries Using Quantitative High-Throughput Screening. Potency, µM (highest dose often 115 µM), inactives show at the top dose activity change, negative = cytotoxicity, usual class: inhibitors. AID 1345083, 2018. HEK 293 viability, ATP luminescence (CellTiter-Glo), 48-72 h. hit rate 6.6% among 94,000; further: potency means the concentration at half of the fitted maximal effect; nearly all actives have a fitted effect of over 60% in size
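Cells seeded first (HEK 293, 250 cells/well), then compound added by pintool. Incubation ran 48 or 72 hr at 37 degree Celsius. CellTiter-Glo was added and luminescence imaged after 10 min at room temperature.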
* marks the source's active call; other numbers are inactive results; i = inactive; ? = inconclusive; / = no result shown; ! = a repeat was not active; [ ] = remark or other dose. Unless noted, the call rests on the fitted dose curve; in most records, active means well fitted curve in the direction sought with a large enough effect; inconclusive means small, poorly fitted or top-dose-only effect, or another doubt; inactive means no such curve, though single readings can be large; an effect the other way counts as inactive or inconclusive. Unless noted, on the % scale 0 is the no-effect control and ±100 the full control effect.

SMILES | 3T3 cytotox | FLuc inh | SNCA viab count | IP6K1 inhibitor | SNCA expr inh | HEK cytotox
COc1ccc2c(c1)CN(Cc1ccccc1)C(=O)CCN2CC(O)C(F)(F)F (centres undefined) | ? | / | / | -6.6 | / | ?
COc1ccccc1C(=O)NCCn1ccn2nc(-c3ccc(C)c(C)c3)cc2c1=O | -26.8% | i | 1.2% | -13.6 | -9.1% | -25.8%
COc1ccc(OCC2CCCN(C(=O)c3cn(C4CCCCC4)nn3)C2)cc1 (centres undefined) | ? | 31.6µM* | -7.0% | 5.1 | -11.0% | ?
O=C(c1ccc(F)cc1)N1CCC2(CC1)CC(c1cccc(C(F)(F)F)c1)=NO2 | ? | i | 0.0% | -8.9 | 20.7% | ?
COc1cccc(-c2ccc3c(n2)CN(Cc2ccc(F)cc2)C(=O)CO3)c1 | ? | i | -23.0%[87.6 µM] | 1.2 | -11.3%[87.6 µM] | 89.1µM*
CCCCN1C(=O)c2ccccc2C(C(=O)NCCc2ccc(OC)cc2)C12CCCCC2 (centres undefined) | ? | i | -27.9% | 8.8 | -8.8% | ?
Cc1nn(Cc2ccccc2)c(C)c1[C@@H]1C=C[C@@H](NC(=O)c2ccc(F)c(Cl)c2)C1 | ? | i | ? | -11.8 | ? | 28.2µM*
CN(Cc1ccc(F)cc1)c1ccc2ncc(Nc3cccc(N[S+](C)(=O)[O-])c3)n2n1 | 31.6µM* | i | 12.6% | -20.7 | -19.8% | 35.5µM*
Cc1nn(Cc2ccccc2)c(C)c1[C@@H]1C=C[C@@H](NC(=O)Nc2cccc(C#N)c2)C1 | ? | i | -6.1%[87.6 µM] | 1.8 | ? | 70.8µM*
CCCN1CCN(C(=O)c2c(C)sc3ccn(CC(C)C)c(=O)c23)CC1 | i | i | 10.8% | 18.7 | ? | -1.1%
O=C(NCc1ccc(Cl)cc1)c1cn2cc(-c3ccc(C(F)(F)F)cc3)sc2n1 | -9.9% | / | -15.7% | -7.5 | ? | -4.3%
Cc1nn(Cc2ccccc2)c(C)c1[C@@H]1C=C[C@@H](NC(=O)c2ccco2)C1 | ? | i | -10.5%[87.6 µM] | -2.8 | 9.5%[87.6 µM] | 70.8µM*
Cc1ccc(CC2CCOC3(CCN(C(=O)c4cccc(C#N)c4)CC3)C2)cc1 (centres undefined) | ? | i | -13.9% | 12.5 | -29.3% | 50.1µM*
CSc1ccc(-c2cccc(CN3CCC(NC(=O)NC(C)C)CC3)c2)cc1 | -21.7% | / | / | -0.9 | / | -25.1%
COc1ccc(OC)c(S(=O)(=O)N2CCCCCCN(C)C(=O)[C@@H]3CCC[C@@H]32)c1 | -18.0% | i | 2.7% | -9.1 | -1.9% | -23.1%
O=C(Nc1ccc(Oc2ccccc2)cc1)N[C@H]1CO[C@H]2[C@@H]1OC[C@@H]2n1nnnc1Oc1ccc(-n2ccnc2)cc1 | ? | i | -14.1% | 0.0 | ? | 39.8µM*
COCCOCC(=O)N1CCC2(CC1)C(OC)C(=O)N2c1cccc(F)c1 (centres undefined) | ? | / | 3.0% | -3.4 | -15.0% | -9.9%
CC(C)(C)COC(=O)N1C[C@@H](CO)[C@@H]2Oc3c(F)cccc3[C@@H]21 | 31.6µM* | / | / | -2.9 | / | ?
COc1ccc2nc(C[C@@H]3C[C@@H](C(C)C)[C@H](CNC(=O)Nc4ccc(F)cc4)C=C3C)[nH]c2c1 | 39.8µM* | i | ? | -4.6 | ? | 28.2µM*
Cc1cccc(O[C@H]2COCCN(c3nc4ccccc4s3)C2)n1 | ? | 50.1µM* | -5.1%[87.6 µM] | 7.4 | 129.1%[87.6 µM] | 100µM*
O=C(Nc1cccc(Cl)c1)c1nc2sccn2c1-c1cccnc1 | -7.6% | / | ? | -2.5 | -10.0% | -0.2%
O=C(c1ccc(Cl)nc1)N1CCN(Cc2ccccc2-c2ccccc2F)CC1 | ? | / | 4.7%[12.5 µM] | 1.8 | ? | ?
CC(C)c1nn(-c2c(Cl)cccc2Cl)c2nc(Cc3ccc(OCCO)cc3)[nH]c(=O)c12 | / | / | ? | 17.6 | 0.192µM* | /
CCc1nc2c(c(-c3ccc(Cl)cc3)n1)CN(Cc1ccsc1)CC2 | ? | i | -3.0% | -4.0 | -12.0% | ?
Cc1noc2c(-c3cccnc3N(C)C)cc(-c3ccccc3)nc12 | ? | i | 9.9%[87.6 µM] | -19.1 | 12.6%[87.6 µM] | ?
SMILES | 3T3 cytotox | FLuc inh | SNCA viab count | IP6K1 inhibitor | SNCA expr inh | HEK cytotox
COc1ccc(C(=O)N2CCCC(n3cc(-c4nc(-c5ccccc5)no4)nn3)C2)cc1 (centres undefined) | ? | ? | ? | 8.2 | 36.2% | 28.2µM*
COc1ccccc1Nc1ccnc(N2CCC(NC(=O)c3ccccc3OC)CC2)n1 | ? | / | -16.3% | 8.2 | 0.2% | ?
COc1ccccc1CC(=O)NC1CCN(c2cnn(CC3CC3)c(=O)c2)CC1 | -4.3% | i | 3.3% | 8.5 | -8.9% | 3.8%
COc1ccc(-n2cc(CN3CCCC(O)C3)c(-c3cccc(F)c3)n2)cc1 (centres undefined) | ? | 28.2µM* | ? | -1.2 | 66.8% | ?
O=C(NC1CCN(c2ccc3nnc(-c4ccccc4)n3n2)C1)c1ccccc1F (centres undefined) | ? | / | / | -4.0 | / | ?
O=C(c1cccs1)N1CCC(N2C(=O)C3(CCCCC3)C2c2ccncc2)CC1 (centres undefined) | -8.6% | i | -5.4%[12.5 µM] | 9.5 | -7.1% | -13.2%
O=C([C@@H]1C[C@H](c2ccc(F)cc2)N(Cc2ccccc2Cl)C1)N1CCOCC1 | 89.1µM* | i | -12.6%[87.6 µM] | -5.0 | -10.0%[87.6 µM] | ?
O=C(NCc1cccc(C(F)(F)F)c1)c1cn2cc(-c3ccccc3)sc2n1 | -26.4% | / | 2.7% | -10.4 | -29.2% | 44.7µM*
O=C(Nc1ccc(Cl)cc1)N1CCc2nc(C3CC3)nc(-c3ccc(Cl)cc3)c2C1 | ? | i | -15.4% | 1.0 | ? | 28.2µM*
Cc1nn2c(c1-c1ccccc1Oc1ccccc1)N(C(=O)Cc1cccc(F)c1)CCC2 | 39.8µM* | i | -11.9% | 13.2 | ? | ?
CCCCCC(=O)Nc1nc2c(s1)C[C@@H]1[C@](C)(CO)[C@H](O)CC[C@@]1(C)[C@@H]2CC(=O)N(C)Cc1ccccc1 | 50.1µM* | i | -20.4% | -2.1 | -11.0% | 28.2µM*
O=C(c1ccc(Cl)cc1)N1CC2(CCN(Cc3ccccn3)C2)Cc2ccccc21 (centres undefined) | ? | / | ? | -17.3 | -14.0% | ?
COc1ccc(Nc2ccc3nnc(-c4ccccn4)n3n2)cc1 | ? | i | -27.1%[87.6 µM] | -18.1 | 19.7%[87.6 µM] | 70.8µM*
Oc1ccc(-c2nc(-c3ccc(F)cc3)c(-c3ccncc3)[nH]2)cc1 | / | / | ? | / | 1.36µM*! | /
